This is an account of results in ChEMBL document CHEMBL2218924, “A broad activity screen in support of a chemogenomic map for kinase signalling research and drug discovery” (Biochem J, 2013).

For assay [1], the target named is T1, Ephrin type-A receptor 3 (Homo sapiens) (UniProt P29320).
T1 sequence (whole entry): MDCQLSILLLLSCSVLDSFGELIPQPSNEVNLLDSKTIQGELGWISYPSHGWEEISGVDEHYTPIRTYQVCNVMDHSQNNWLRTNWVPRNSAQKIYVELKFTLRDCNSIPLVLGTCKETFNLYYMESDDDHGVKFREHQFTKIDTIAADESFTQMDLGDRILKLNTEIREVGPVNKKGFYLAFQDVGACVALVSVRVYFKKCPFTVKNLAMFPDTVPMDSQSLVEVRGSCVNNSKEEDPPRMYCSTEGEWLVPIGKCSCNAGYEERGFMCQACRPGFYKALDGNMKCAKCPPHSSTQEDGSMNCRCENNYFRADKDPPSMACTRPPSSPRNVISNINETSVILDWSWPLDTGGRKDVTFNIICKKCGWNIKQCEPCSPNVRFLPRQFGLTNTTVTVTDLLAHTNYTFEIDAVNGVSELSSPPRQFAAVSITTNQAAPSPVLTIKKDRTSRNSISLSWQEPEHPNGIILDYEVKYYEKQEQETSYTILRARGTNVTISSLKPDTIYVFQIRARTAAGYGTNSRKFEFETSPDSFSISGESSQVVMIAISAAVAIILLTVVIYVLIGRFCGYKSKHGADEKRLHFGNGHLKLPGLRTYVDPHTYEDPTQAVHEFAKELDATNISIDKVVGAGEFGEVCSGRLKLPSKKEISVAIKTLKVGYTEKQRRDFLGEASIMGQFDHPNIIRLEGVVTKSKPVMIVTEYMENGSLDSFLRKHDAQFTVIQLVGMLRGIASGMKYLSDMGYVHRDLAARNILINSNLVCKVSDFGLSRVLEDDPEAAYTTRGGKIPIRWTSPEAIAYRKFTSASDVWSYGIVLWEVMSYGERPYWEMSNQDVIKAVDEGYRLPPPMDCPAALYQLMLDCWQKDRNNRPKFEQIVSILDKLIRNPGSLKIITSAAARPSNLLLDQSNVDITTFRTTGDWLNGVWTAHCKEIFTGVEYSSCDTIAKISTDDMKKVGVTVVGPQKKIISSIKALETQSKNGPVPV
To be noted: at 10 µM.

For assay [2], the target named is Ephrin type-A receptor 5 (Homo sapiens) (UniProt P54756). To be noted: at 1 µM.
Chain of Ephrin type-A receptor 5 (Homo sapiens) (P54756 whole entry): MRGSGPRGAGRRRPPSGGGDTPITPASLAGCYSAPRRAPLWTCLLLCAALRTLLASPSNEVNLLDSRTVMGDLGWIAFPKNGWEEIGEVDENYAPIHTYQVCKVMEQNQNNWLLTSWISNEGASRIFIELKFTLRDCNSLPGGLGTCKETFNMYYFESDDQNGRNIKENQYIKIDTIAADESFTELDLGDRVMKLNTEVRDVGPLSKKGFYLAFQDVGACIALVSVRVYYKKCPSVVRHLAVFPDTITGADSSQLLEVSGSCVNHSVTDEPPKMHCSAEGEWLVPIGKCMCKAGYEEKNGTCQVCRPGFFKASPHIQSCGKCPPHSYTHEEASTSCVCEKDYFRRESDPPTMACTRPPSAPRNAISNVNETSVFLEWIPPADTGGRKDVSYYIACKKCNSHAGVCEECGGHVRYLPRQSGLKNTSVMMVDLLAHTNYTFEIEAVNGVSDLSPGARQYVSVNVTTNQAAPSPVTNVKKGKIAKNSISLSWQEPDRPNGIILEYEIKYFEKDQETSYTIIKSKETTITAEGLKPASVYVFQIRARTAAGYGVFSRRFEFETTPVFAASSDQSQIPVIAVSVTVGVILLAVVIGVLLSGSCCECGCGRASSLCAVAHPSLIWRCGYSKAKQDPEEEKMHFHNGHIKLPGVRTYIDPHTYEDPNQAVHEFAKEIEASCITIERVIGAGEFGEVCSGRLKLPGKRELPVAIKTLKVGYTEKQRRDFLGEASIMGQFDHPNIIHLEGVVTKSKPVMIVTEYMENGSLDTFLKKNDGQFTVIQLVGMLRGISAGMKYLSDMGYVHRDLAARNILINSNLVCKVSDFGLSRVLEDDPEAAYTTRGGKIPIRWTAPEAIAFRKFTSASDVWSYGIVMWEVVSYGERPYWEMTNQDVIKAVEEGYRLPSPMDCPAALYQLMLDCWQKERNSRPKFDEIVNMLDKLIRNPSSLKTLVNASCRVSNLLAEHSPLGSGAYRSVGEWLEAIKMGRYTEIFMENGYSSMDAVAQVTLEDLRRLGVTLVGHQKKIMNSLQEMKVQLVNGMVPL
For assay [3] the target is unchanged. To be noted: at 10 µM.
Assay [4] concerns the target Ephrin type-A receptor 7 (Homo sapiens) (UniProt Q15375). To be noted: at 1 µM.
Assay [5] has the same target. The note with it: at 10 µM.
In assay [6] the target is T2, Ephrin type-A receptor 8 (Homo sapiens) (UniProt P29322).
T2 sequence (whole entry): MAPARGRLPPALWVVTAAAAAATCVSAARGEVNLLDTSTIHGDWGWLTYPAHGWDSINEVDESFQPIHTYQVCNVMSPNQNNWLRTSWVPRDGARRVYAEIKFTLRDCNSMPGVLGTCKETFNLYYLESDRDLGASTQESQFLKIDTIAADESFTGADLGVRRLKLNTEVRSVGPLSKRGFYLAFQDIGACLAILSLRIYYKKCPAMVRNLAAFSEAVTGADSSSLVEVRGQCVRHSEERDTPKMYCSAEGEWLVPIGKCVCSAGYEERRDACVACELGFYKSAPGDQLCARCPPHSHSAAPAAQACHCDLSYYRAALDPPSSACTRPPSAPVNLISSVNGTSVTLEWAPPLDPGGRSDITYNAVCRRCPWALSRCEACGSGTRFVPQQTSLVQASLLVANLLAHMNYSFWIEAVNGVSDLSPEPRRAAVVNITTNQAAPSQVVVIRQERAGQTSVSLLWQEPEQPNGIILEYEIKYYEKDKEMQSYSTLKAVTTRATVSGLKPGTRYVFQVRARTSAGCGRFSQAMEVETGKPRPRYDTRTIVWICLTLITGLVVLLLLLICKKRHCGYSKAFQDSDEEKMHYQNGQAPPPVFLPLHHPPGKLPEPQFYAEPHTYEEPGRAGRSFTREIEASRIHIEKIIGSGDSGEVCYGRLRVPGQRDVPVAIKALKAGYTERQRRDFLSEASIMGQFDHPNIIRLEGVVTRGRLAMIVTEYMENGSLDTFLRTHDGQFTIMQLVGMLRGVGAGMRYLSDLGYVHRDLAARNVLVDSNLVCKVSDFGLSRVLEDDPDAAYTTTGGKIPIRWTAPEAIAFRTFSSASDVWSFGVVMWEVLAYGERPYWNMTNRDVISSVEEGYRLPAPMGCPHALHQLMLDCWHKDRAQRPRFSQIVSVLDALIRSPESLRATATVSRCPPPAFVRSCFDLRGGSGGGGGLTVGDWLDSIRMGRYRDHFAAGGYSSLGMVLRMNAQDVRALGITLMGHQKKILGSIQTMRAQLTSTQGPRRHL
To be noted: at 1 µM.

Assay [7] concerns the target T2, Ephrin type-A receptor 8 (Homo sapiens). The note with it: at 10 µM.
The target of assay [8] is T3, Ephrin type-B receptor 1 (Homo sapiens) (UniProt P54762).
T3 sequence (whole entry): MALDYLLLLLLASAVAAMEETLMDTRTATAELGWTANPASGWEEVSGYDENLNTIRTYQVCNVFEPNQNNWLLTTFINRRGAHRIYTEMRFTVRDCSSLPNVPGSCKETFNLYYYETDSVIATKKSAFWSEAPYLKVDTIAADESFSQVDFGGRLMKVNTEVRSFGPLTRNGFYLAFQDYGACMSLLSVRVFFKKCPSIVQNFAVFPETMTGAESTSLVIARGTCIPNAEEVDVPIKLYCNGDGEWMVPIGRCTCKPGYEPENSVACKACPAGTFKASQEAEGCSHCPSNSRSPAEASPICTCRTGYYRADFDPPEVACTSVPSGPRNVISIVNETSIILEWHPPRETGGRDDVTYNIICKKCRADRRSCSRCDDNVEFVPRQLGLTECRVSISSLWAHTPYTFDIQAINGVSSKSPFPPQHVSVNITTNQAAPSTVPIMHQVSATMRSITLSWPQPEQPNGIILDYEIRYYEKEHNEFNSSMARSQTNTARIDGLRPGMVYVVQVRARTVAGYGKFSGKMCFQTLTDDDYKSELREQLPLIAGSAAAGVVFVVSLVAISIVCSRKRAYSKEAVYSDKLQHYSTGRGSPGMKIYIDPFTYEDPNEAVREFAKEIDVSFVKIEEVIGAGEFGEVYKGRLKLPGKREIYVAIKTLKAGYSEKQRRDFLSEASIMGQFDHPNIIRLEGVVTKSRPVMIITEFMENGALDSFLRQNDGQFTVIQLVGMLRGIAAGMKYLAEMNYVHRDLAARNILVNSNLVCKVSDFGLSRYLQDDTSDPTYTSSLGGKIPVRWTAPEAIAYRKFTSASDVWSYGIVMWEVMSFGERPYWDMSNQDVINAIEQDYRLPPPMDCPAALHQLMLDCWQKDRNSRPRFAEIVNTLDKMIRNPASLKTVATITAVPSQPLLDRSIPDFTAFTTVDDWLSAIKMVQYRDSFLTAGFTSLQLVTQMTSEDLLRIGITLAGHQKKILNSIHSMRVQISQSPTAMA
The note with it: at 1 µM.

Assay [9] addresses T3, Ephrin type-B receptor 1 (Homo sapiens). To be noted: at 10 µM.

Chain of Ephrin type-A receptor 7 (Homo sapiens) (Q15375 28-998 limits assumed): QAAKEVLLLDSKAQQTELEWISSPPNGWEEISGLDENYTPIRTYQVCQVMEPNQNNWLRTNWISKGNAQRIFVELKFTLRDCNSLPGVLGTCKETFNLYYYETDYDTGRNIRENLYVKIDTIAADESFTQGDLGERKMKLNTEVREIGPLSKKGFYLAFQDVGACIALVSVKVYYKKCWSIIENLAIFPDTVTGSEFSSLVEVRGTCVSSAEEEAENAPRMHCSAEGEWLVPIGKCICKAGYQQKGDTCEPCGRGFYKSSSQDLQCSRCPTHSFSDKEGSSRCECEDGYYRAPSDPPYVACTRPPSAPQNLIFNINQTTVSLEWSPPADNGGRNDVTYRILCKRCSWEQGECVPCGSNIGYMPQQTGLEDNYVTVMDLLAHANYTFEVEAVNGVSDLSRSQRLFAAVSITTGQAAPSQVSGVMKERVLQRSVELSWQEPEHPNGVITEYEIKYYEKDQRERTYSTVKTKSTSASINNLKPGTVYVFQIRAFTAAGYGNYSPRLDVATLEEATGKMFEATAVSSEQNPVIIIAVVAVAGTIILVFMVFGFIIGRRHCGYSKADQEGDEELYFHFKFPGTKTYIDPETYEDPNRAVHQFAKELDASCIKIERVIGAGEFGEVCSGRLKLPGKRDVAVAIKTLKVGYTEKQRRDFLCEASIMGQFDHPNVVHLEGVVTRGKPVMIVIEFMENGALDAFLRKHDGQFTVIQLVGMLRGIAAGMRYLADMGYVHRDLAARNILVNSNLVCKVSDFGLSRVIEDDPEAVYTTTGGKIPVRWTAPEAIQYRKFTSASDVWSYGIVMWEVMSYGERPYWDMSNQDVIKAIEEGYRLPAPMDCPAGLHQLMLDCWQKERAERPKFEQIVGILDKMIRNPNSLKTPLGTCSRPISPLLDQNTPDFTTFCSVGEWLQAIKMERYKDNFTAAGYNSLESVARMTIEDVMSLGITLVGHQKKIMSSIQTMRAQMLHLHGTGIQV

Take `O=C1Nc2ccccc2/C1=C1/Nc2ccccc2/C1=N\OCCC(O)CO` (centres undefined): the residual activity in assay [1] was found to be 6%; in assay [2] it was 59%; in assay [3], 23%; in assay [4] it was 58%; in assay [5] it was 10%; in [6] it was 72%. Further, the residual activity is 32% in [7], 56% in assay [8] and 8% in assay [9].

One may read the residual activity as the activity still measured, relative to the control. Read a high residual activity as a small loss of activity.
